{
  "source": "PubChem BioAssay (NCI)",
  "note": "About 83,000 compounds went through this panel and 20% of them were active in at least one assay; those are over-represented in the sample as a whole.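 A percent growth of 40 corresponds to 60% growth inhibition; 0 means no net growth; -100 means all cells died. Active threshold: below 10.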 Calls of active or inactive are those of the source.",
  "data": [
    {"system": "MCF7 breast", "experiment": "NCI-60 one-dose screen, 48 h (100 = growth as untreated, 0 = no growth, -100 = all killed)", "conditions": "10 µM unless noted", "experimental": "Growth inhibition of the MCF7 human tumor cell line is measured as a screen for anti-cancer activity. Cells are grown in 96 well plates and exposed to the test compound for 48 hours. Compounds are tested at a single concentration, which is 10^-5 M for most compounds. The reported endpoint is percent growth (GI% or GIPRCNT), where numbers from 0 - 100% represent growth inhibition, and numbers from -100% - 0 represent cell death. For example, a value of 40 represents 60% growth inhibition. A value of 0 means no net growth occurred over the course of the experiment. A value of -40 indicates 40% of cells at the beginning of the experiment died by the end of the experiment. A value of -100 means all cells are dead at the end of the experiment.\nNCI-60 Human Tumor Cell Lines Screen was performed using the standard one-dose NCI protocol, which is described in more detail at https://dtp.cancer.gov/discovery_development/nci-60/default.htm.\nCompounds with GIPRCNT values below 10 were considered active. Activity score was based on GIPRCNT using the following formula: […]\nScore is 0 for GIPRCNT values of 100 or above, 50 for GIPRCNT values of 0, and 100 for GIPRCNT values of -100.", "values": [
      {"compound": "CCC1=CC2CN(C1)Cc1c([nH]c3ccccc13)[C@@](C(=O)OC)(c1cc3c(cc1OC)N(C)[C@H]1[C@@](O)(C(=O)OC)[C@H](OC(C)=O)[C@]4(CC)C=CCN5CC[C@]31[C@@H]54)C2", "note": "(stereo not given in full)", "growth": "8.05% (active)"},
      {"compound": "Cn1c(=O)c2c(nc(N/N=C/c3ccccc3Cl)n2C)n(C)c1=O", "growth": "96.2% (inactive)"},
      {"compound": "Brc1ccsc1Br", "growth": "103% (inactive)"},
      {"compound": "C#CCO[C@H]1CC[C@H](OCC#C)[C@@H]2[C@H]1[C@H]1C[C@@H]3[C@@]4(C)CCC[C@@](C)(C(=O)OC)[C@@H]4CC[C@@]23C=C1C(C)C", "growth": "90.5% (inactive)"},
      {"compound": "COc1ccc(-c2nc(SCCC(C)C)nc(Nc3ccc(C(=O)O)cc3)c2C#N)cc1", "growth": "80.5% (inactive)"},
      {"compound": "COC1(OC)C2(Cl)CCC1(Cl)C(Cl)=C2Cl", "growth": "98% (inactive)"},
      {"compound": "CCN(CC)c1ccc(/C=N/NC(=O)C[N+](C)(C)C)cc1", "growth": "96.9% (inactive)"},
      {"compound": "Clc1cccc(CNc2c3ccccc3nc3ccccc23)c1", "growth": "0.909% (active)"},
      {"compound": "O=C(CC(=O)C(F)(F)C(F)(F)C(F)(F)F)c1cc2ccccc2o1", "growth": "103% (inactive)"},
      {"compound": "CC(C)CCC(=O)[C@@H](C)[C@H]1[C@@H](OC2OCC(O)C(O)C2NS(C)(=O)=O)C[C@H]2[C@@H]3CC=C4C[C@@H](O)CC[C@]4(C)[C@H]3CC[C@]12C", "note": "(stereo not given in full)", "growth": "17.1% (inactive)"},
      {"compound": "CN1C(=O)C(C2=NNC(c3ccccc3C(=O)O)C2)C(=O)N(C)C1=O", "note": "(stereo not given)", "growth": "99.7% (inactive)"},
      {"compound": "CC(C)[C@@]12C[C@@H](OC(=O)C3CO3)[C@@](C)(O1)[C@@H]1CC[C@@H](C)[C@H]1[C@@H]2OC(=O)/C=C/c1ccccc1", "note": "(stereo not given in full)", "growth": "85.7% (inactive)"},
      {"compound": "Fc1ccc(-c2cnc3nonc3n2)c(F)c1", "growth": "85% (inactive)"},
      {"compound": "C=C1C(=O)O[C@H]2[C@H]1CC/C(COC(=O)NCc1ccc(Cn3c(=O)sn(CCCl)c3=O)cc1)=C\\CC[C@@]1(C)O[C@@H]21", "growth": "31.7% (inactive)"},
      {"compound": "O=C1OCC2=C1C(c1ccccc1)c1cc3c(cc1N2CCO)OCO3", "note": "(stereo not given)", "growth": "-11.1% (active)"},
      {"compound": "COc1cc(C2C(C#N)=C(N)Oc3cc4c(cc32)OCO4)cc2c1OCO2", "note": "(stereo not given)", "growth": "16.6% (inactive)"},
      {"compound": "CC1CCN(CCCCCOc2ccc3oc4ccc(Cl)cc4c(=O)c3c2)CC1", "growth": "59.8% (inactive)"},
      {"compound": "C#Cc1cccc(Nc2nc3cc([N+](=O)[O-])ccc3nc2Nc2ccc(O)cc2)c1", "growth": "2.84% (active)"},
      {"compound": "CC(C)c1ccc(-c2cnc3nonc3n2)cc1", "growth": "11.5% (inactive)"},
      {"compound": "CCOC(=O)Nc1ccc2nc(N3CCCCCC3)sc2c1", "growth": "19.5% (inactive)"},
      {"compound": "CC(C)(C)c1ccc(OC(=O)Nc2ccccc2)cc1", "growth": "110% (inactive)"},
      {"compound": "Oc1c(C(Nc2cccc3ccccc23)c2ccccc2)ccc2cccnc12", "note": "(stereo not given)", "growth": "25.8% (inactive)"},
      {"compound": "CC(C)CCSc1nc(-c2ccc(F)cc2)c(C#N)c(N2CCCCC2)n1", "growth": "93.6% (inactive)"},
      {"compound": "C=CCOc1ccc2c(C)cc(=O)oc2c1", "growth": "98.2% (inactive)"},
      {"compound": "CC1=CCC2C1CC=C(C)C(CC[C@H]1[C@@](C)(O)CCC3OC(C)(C)[C@H](OC(=O)c4ccccc4)CC[C@@]31C)C2(C)C", "note": "(stereo not given in full)", "growth": "74.9% (inactive)"},
      {"compound": "COc1cccc(-c2cc(-c3cccs3)c(C#N)c(=O)[nH]2)c1", "growth": "94.2% (inactive)"},
      {"compound": "CCN1C(=O)N(CC)C2C1NN=c1s/c(=C\\c3ccc(Br)cc3)c(=O)n12", "note": "(stereo not given)", "growth": "1.61% (active)"},
      {"compound": "CCOCCNc1ccc(S(=O)(=O)c2ccc(N)cc2)cc1N", "growth": "113% (inactive)"},
      {"compound": "Cc1ccc([C@H]2c3[nH]c4ccccc4c3C[C@H]3C(=O)N(CCCCCCC(=O)NO)CC(=O)N23)cc1", "growth": "35.5% (inactive)"},
      {"compound": "CCCCCCCCCCCCCC1=NC(C)(C)CN1C(C)C", "growth": "-41.3% (active)"},
      {"compound": "COc1ccc2nc(-c3ccc(-c4noc(-c5ccc(Cl)cc5)n4)cc3)[nH]c2c1", "growth": "46.4% (inactive)"},
      {"compound": "C=CCCCCOc1cccc(/C=C2\\N=C3SCCCN3C2=O)c1", "growth": "88.9% (inactive)"},
      {"compound": "COc1cc(C2CC(c3ccc(Cl)cc3)=NN2C(C)=O)ccc1Oc1ccnc2cc(Cl)ccc12", "note": "(stereo not given)", "growth": "42.5% (inactive)"},
      {"compound": "O=c1c2cc(Cl)ccc2oc2ccc(OCCCCCN3CCCCCC3)cc12", "growth": "75.3% (inactive)"},
      {"compound": "CN1C2CCC1/C(=C\\c1ccc(F)cc1)C(=O)/C2=C/c1ccc(F)cc1", "growth": "24.5% (inactive)"},
      {"compound": "O=C(Nc1cccc(C2=NCCN2)c1)c1ccc(N=Nc2ccc(C(=O)Nc3cccc(C4=NCCN4)c3)cc2)cc1", "growth": "62.4% (inactive)"},
      {"compound": "C=CCOC(=O)C1=C(C)NC2=C(C(=O)CC(C)(C)C2)C1c1ccc(OC)cc1", "note": "(stereo not given)", "growth": "97.4% (inactive)"},
      {"compound": "CS(=O)(=O)c1ccc(C(=O)N/N=C/c2cccc3ccccc23)cc1", "growth": "44.9% (inactive)"},
      {"compound": "N=C(N)c1ccc(NCCNc2ccc(C(=N)N)cc2)cc1", "growth": "101% (inactive)"},
      {"compound": "COC(=O)c1ccc2c(c1)nc(-c1ccc(Cl)cc1)n2-c1cc(C(C)(C)C)[nH]n1", "growth": "25.1% (inactive)"}
    ]}
  ]
}
